Here are results for 40 compounds from PubChem BioAssay (NCI).

The panel holds about 83,000 compounds, 20% with a hit somewhere; the sample as a whole holds those more often.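 Cells were grown in 96-well plates and exposed to the test compound at a single concentration for 48 hours; results are reported as percent growth, with values below 10 considered active.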 Calls of active or inactive are those of the source.

In this assay the test system is SK-MEL-2 melanoma. The assay is described as follows: NCI-60 one-dose screen, 48 h (100 = growth as untreated, 0 = no growth, -100 = all killed). Particulars: 10 µM unless noted. The method, then: Growth inhibition of the SK-MEL-2 human tumor cell line is measured as a screen for anti-cancer activity. Cells are grown in 96 well plates and exposed to the test compound for 48 hours. Compounds are tested at a single concentration, which is 10^-5 M for most compounds. The reported endpoint is percent growth (GI% or GIPRCNT), where numbers from 0 - 100% represent growth inhibition, and numbers from -100% - 0 represent cell death. For example, a value of 40 represents 60% growth inhibition. A value of 0 means no net growth occurred over the course of the experiment. A value of -40 indicates 40% of cells at the beginning of the experiment died by the end of the experiment. A value of -100 means all cells are dead at the end of the experiment.
NCI-60 Human Tumor Cell Lines Screen was performed using the standard one-dose NCI protocol, which is described in more detail at https://dtp.cancer.gov/discovery_development/nci-60/default.htm.
Compounds with GIPRCNT values below 10 were considered active. Activity score was based on GIPRCNT using the following formula: […]
Score is 0 for GIPRCNT values of 100 or above, 50 for GIPRCNT values of 0, and 100 for GIPRCNT values of -100.
As for `CC(=O)N1N=C(c2ccc(Cl)cc2)CC1c1cn(-c2ccccc2)nc1-c1ccc([N+](=O)[O-])cc1` (stereo not given), the growth was 129% (inactive).

For the compound `NC(=O)c1c(Nc2ccccc2)nn2cc(-c3nc4ccccc4s3)c(N)nc12`, the growth is 100% (inactive).

Regarding `CC1=C(C)C(=O)C(C(C)C2=C(C)C(=O)C(C)=C(C)C2=O)=C(C)C1=O`, the growth is 97.8% (inactive).

In the case of `N=C(c1ccccc1)N(Cc1ccccc1)Cc1ccccc1`, the growth was 85.4% (inactive).

With `CC(O)CCC(C)[N+](=O)[O-]` (stereo not given), the growth was 109% (inactive).

Regarding `OCCN1CCN(CC/C=C2/c3ccccc3Sc3ccc(C(F)(F)F)cc32)CC1`, the growth is 79.8% (inactive).

Take `O=C1CCNC1`: the growth is 109% (inactive).

For `COc1cc([C@@H]2c3cc4c(cc3[C@H](O)[C@H]3COC[C@@H]23)OCO4)cc(OC)c1OC`, the growth is 89.3% (inactive).

As to `CCn1cnc(C[C@H](NC(=O)[C@@H](NC(=O)Nc2cc(C(F)(F)F)cc(C(F)(F)F)c2)C(C)(C)C)C(=O)OC)c1`, the growth is -91% [100 µM] (active).

With `O=S(=O)(O)CCI`, the growth was 102% (inactive).

Take `COC(=O)c1ccc2[nH]c(O)c(C(=Nc3ccc(N(C)C(=O)CN4CCN(C)CC4)cc3)c3ccc4c(c3)OCO4)c2c1`: the growth is -36.7% (active).

With `COc1cc2c(c3c1c(=O)c1cccc(F)c1n3C)C=CC(C)(C)O2`, the growth was 113% (inactive).

`COc1ccc(C2=NN(C(=O)c3cc(-c4ccc(C)cc4)nc4ccccc34)C(c3cc(-c4ccccc4)nn3-c3ccccc3)C2)cc1` (stereo not given): the growth is 94.9% (inactive).

`CCC(C)[C@H](NC(=O)Nc1cc(C(F)(F)F)cc(C(F)(F)F)c1)C(=O)N[C@@H](Cc1cn(C)cn1)C(=O)OC` (stereo not given in full): the growth was -92.4% [100 µM] (active).

With `C[n+]1c2ccccc2c(Nc2ccc(NS(=O)(=O)CCCCN=C(N)N)cc2)c2ccc(N)cc21`, the growth was 86.2% (inactive).

With `COC(=O)[C@H](Cc1cn(C)cn1)NC(=O)[C@@H](NC(=O)Nc1cc(C(F)(F)F)cc(C(F)(F)F)c1)C(C)(C)C`, the growth was -88.7% [100 µM] (active).

`COC(=O)c1c[n+]([O-])ccc1OC`: the growth is 117% (inactive).

For the compound `N#Cc1ccc(NC2c3ccccc3CC2O)cc1` (stereo not given), the growth was 103% (inactive).

In the case of `O=C1c2ccccc2CCc2ccccc21`, the growth is 102% (inactive).

In the case of `CCCC(=O)NNc1[nH]c(-c2ccc(OC)cc2)cc1C(=O)OCC`, the growth is 94.6% (inactive).

Consider `S=C(N/N=C/c1cc(Cl)cc(Cl)c1)NC12CC3CC(CC(C3)C1)C2`, for which the growth was 116% (inactive).

Consider `c1ccc2[nH]c(-c3ccc(OCCCCCOc4ccc(-c5nc6ccccc6[nH]5)cc4)cc3)nc2c1`, for which the growth was 64% (inactive).

In the case of `N#Cc1ccc(OCc2nc(N)nc(N)c2-c2ccc(Cl)c(Cl)c2)cc1`, the growth was 29.8% (inactive).

As for `CC(C)(C)c1cc(C[P+](c2ccc(Cl)cc2)(c2ccc(Cl)cc2)c2ccc(Cl)cc2)cc(C(C)(C)C)c1O`, the growth is 76.2% (inactive).

For `NNC(=O)CNc1ccc2ccccc2c1`, the growth was 98.7% (inactive).

`CCCCCCCCCc1cc[n+](CC(=O)c2ccc([N+](=O)[O-])cc2)cc1`: the growth was -73.9% (active).

For the compound `Cc1ncc(C(=O)Nc2ccc(CN3CCN(C)CC3)c(C(F)(F)F)c2)cc1C#Cc1c(N)ncc2ccccc12`, the growth was -76.9% (active).

Turning to `CN1CCN(Cc2ccc(NC(=O)c3cncc(C#Cc4c(N)ncc5ccc(F)cc45)c3)cc2C(F)(F)F)CC1`, the growth is -33% (active).

With `Nc1nc2c(c3cnccc13)C(c1cccc(Br)c1)Cc1cnccc1-2` (stereo not given), the growth is 27.2% (inactive).

Take `O=c1c(N=Nc2nccs2)c(-c2ccccc2)[nH]n1-c1nc(-c2ccccc2)cs1`: the growth was 22.8% (inactive).

On to `Br/C(=N\Nc1nn[nH]n1)c1ccccc1`, for which the growth is 90.9% (inactive).

For the compound `Cc1ccc(C(=O)NN)cc1`, the growth was 119% (inactive).

For the compound `C=CCN(C)C`, the growth was 113% (inactive).

For `O=C(/C(Br)=C/c1ccccc1)c1ccccc1`, the growth is 15.2% (inactive).

Consider `O=C(N/N=C/c1coc2ccccc2c1=O)c1cc2oc(-c3ccccc3)cc2[nH]1`, for which the growth was 75.4% (inactive).

For `Cc1nn(-c2ccccc2)c(N)c1N=C1NC(=O)/C(=C/c2ccc(Cl)cc2)S1`, the growth is 100% (inactive).

On to `[N-]=[N+]=Nc1ncc(-c2ccc(C(F)(F)F)cc2)c(NC2CCCCCC2)n1`, for which the growth was 5.91% [100 µM] (active).

With `CCc1ccc(C(=Nc2ccc(N(C)C(=O)CN3CCN(C)CC3)cc2)c2c(O)[nH]c3ccc(C(=O)OC)cc23)cc1`, the growth is -55.4% (active).

As to `CN1CCN(Cc2ccc(NC(=O)c3ccc(C#Cc4c(N)ncc5ccc(F)cc45)cc3)cc2C(F)(F)F)CC1`, the growth was -40.3% (active).

Regarding `CC[C@H](Nc1ncnc2nc[nH]c12)c1nc2cccc(NCc3ccc(C(=O)NO)nc3)c2c(=O)n1-c1ccccc1`, the growth was 55.6% (inactive).
